Laboratory results taken from article PMC7862700, “An all-to-all approach to the identification of sequence-specific readers for epigenetic DNA modifications on cytosine”.

Key:
Experiment in all cases: DAPPL (digital affinity profiling via proximity ligation, sequencing); 10 mM Tris-HCl pH 7.5, 50 mM NaCl, 1 mM DTT, 4% glycerol, room temperature, 30 min; GST-TFs on glutathione beads, 16-mer random dsDNA library, 0.1% formaldehyde crosslink after washing; high values mean tight binding
[1] = biological target: T1, FLI1 (Homo sapiens, UniProt Q01543 1-452); settings: protein: recombinant; tags: N-terminal GST; dsDNA, one strand shown
T1 sequence: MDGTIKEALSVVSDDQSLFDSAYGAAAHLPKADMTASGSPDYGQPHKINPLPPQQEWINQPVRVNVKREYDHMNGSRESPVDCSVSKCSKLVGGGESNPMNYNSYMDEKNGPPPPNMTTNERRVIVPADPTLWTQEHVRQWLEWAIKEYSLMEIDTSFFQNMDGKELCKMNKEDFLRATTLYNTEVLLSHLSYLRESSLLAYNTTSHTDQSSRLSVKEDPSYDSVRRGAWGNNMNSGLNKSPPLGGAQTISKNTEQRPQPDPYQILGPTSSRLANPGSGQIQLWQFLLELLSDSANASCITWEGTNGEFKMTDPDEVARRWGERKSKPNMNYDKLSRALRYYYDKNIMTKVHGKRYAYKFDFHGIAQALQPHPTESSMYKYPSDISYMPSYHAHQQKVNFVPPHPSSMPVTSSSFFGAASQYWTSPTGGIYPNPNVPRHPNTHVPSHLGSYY
In short: (§1)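 A tag-only sample was pooled with DNA-barcoded human transcription factors that had been expressed in yeast as GST fusions and captured on glutathione beads. The pools were incubated for 30 min at room temperature with 200 nmole of a random double-stranded 16-mer DNA library in Tris/NaCl/DTT/glycerol buffer, then washed, crosslinked with 0.1% formaldehyde, proximity-ligated (BsaI/T4 ligase, 1 h, 37 °C), PCR-amplified and sequenced on an Illumina NextSeq500. Binding signal is each hexamer's read frequency for a factor divided by its frequency for the tag-only sample.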

[2] = biological target: T2, ELK1 (Homo sapiens, UniProt P19419 1-428); settings: protein: recombinant; tags: N-terminal GST; dsDNA, one strand shown
T2 sequence: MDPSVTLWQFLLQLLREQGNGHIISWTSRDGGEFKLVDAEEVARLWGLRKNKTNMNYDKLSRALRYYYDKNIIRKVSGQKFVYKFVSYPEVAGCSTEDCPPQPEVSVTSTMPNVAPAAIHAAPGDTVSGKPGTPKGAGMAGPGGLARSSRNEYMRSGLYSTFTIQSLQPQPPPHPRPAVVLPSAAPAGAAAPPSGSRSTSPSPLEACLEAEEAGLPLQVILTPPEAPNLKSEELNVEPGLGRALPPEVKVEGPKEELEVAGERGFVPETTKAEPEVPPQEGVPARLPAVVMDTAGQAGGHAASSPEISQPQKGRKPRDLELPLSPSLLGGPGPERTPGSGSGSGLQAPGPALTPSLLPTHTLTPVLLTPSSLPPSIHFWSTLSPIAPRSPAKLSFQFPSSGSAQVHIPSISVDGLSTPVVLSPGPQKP
In short: as §1

[3] = biological target: T3, GABPA (Homo sapiens, UniProt Q06546 1-454); settings: protein: recombinant; tags: N-terminal GST; dsDNA, one strand shown
T3 sequence: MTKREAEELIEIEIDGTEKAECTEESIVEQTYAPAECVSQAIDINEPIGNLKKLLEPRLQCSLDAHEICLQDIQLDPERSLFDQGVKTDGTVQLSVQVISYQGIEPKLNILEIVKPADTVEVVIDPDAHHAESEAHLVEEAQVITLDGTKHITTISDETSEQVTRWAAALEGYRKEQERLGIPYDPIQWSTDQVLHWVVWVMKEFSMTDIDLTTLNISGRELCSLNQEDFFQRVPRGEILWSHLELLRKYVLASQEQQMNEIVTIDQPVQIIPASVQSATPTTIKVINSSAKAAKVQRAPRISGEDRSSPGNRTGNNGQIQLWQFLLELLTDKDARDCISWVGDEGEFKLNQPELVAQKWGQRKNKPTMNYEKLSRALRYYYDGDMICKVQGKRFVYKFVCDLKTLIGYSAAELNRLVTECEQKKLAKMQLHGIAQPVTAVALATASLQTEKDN
In short: as §1

[4] = biological target: T4, ERG (Homo sapiens, UniProt P11308 1-479); settings: protein: recombinant; tags: N-terminal GST; dsDNA, one strand shown
T4 sequence: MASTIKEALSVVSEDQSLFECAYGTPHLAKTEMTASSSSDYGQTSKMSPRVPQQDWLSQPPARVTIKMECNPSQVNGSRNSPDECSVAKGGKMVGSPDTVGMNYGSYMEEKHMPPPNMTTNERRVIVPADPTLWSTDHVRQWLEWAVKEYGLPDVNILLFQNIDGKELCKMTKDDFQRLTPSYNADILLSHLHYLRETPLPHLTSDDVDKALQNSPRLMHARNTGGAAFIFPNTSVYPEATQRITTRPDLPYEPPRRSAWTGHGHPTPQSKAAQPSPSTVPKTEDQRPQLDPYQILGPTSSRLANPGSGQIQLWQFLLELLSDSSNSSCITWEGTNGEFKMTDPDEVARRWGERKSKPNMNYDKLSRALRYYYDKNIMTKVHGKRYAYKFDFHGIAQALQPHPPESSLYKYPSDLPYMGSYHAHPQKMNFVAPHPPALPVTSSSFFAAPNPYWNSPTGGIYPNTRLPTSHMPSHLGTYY
In short: as §1

[5] = biological target: ELF1 (Homo sapiens, UniProt P32519 1-619); settings: protein: recombinant; tags: N-terminal GST; dsDNA, one strand shown
Sequence of ELF1 (P32519 whole entry): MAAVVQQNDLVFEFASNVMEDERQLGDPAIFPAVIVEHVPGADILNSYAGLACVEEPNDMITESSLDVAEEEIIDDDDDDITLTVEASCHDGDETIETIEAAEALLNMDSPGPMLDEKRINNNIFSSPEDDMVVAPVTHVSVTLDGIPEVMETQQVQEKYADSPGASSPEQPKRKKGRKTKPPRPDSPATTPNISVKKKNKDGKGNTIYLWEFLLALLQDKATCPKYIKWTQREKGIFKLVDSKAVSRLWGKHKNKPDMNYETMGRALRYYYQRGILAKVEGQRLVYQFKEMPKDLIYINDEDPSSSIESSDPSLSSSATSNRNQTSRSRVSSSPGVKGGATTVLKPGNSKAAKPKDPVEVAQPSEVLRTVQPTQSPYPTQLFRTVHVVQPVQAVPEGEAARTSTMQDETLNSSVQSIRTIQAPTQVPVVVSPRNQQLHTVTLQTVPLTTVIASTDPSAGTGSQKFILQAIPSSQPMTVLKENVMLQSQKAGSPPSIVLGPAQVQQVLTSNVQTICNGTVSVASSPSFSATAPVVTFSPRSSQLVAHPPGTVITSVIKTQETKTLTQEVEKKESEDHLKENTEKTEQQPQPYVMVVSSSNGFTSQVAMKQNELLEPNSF
In short: as §1

[6] = biological target: T5, EHF (Homo sapiens, UniProt Q9NZC4 1-300); settings: protein: recombinant; tags: N-terminal GST; dsDNA, one strand shown
T5 sequence: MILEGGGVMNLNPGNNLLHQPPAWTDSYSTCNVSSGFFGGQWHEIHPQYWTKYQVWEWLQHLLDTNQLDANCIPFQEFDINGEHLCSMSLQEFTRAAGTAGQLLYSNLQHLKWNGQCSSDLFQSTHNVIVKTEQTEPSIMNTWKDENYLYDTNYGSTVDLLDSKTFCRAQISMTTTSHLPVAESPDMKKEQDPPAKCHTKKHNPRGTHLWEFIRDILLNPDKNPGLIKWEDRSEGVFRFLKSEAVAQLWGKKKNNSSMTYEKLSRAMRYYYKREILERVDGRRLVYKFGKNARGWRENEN
In short: as §1

[7] = biological target: SPI1 (Homo sapiens, UniProt P17947 1-270); settings: protein: recombinant; tags: N-terminal GST; dsDNA, one strand shown
In short: as §1

[8] = biological target: SPIB (Homo sapiens, UniProt Q01892 1-262); settings: protein: recombinant; tags: N-terminal GST; dsDNA, one strand shown
Sequence of SPIB (Q01892 whole entry): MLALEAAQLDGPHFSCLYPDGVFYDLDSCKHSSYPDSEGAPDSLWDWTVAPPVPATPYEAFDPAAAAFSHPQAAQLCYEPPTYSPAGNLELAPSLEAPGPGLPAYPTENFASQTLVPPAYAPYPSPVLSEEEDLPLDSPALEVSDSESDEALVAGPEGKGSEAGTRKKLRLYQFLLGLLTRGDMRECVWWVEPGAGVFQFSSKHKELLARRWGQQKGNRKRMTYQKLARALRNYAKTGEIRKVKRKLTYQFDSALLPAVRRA
In short: as §1

[9] = biological target: T6, ELK3 (Homo sapiens, UniProt P41970 1-407); settings: protein: recombinant; tags: N-terminal GST; dsDNA, one strand shown
T6 sequence: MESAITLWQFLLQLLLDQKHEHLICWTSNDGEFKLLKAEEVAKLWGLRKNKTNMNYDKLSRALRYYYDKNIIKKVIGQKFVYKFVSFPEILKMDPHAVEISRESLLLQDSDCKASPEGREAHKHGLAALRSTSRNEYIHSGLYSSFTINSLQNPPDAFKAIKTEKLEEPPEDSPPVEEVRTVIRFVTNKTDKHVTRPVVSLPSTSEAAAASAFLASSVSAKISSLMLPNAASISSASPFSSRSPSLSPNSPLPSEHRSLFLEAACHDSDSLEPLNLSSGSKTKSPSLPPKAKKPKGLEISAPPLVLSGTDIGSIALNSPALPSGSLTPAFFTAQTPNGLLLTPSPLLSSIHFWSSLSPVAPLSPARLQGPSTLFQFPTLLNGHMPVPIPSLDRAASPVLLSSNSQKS
In short: as §1

[10] = biological target: T7, FEV (Homo sapiens, UniProt Q99581 1-238); settings: protein: recombinant; tags: N-terminal GST; dsDNA, one strand shown
T7 sequence: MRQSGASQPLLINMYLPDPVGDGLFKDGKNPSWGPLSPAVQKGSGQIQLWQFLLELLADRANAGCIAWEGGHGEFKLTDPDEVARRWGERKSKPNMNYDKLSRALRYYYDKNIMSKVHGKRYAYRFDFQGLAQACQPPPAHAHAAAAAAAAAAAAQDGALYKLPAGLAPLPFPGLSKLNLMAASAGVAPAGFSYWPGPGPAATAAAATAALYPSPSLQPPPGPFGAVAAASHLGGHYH
In short: as §1

[11] = biological target: ETV5 (Homo sapiens, UniProt P41161 1-510); settings: protein: recombinant; tags: N-terminal GST; dsDNA, one strand shown
Sequence of ETV5 (P41161 whole entry): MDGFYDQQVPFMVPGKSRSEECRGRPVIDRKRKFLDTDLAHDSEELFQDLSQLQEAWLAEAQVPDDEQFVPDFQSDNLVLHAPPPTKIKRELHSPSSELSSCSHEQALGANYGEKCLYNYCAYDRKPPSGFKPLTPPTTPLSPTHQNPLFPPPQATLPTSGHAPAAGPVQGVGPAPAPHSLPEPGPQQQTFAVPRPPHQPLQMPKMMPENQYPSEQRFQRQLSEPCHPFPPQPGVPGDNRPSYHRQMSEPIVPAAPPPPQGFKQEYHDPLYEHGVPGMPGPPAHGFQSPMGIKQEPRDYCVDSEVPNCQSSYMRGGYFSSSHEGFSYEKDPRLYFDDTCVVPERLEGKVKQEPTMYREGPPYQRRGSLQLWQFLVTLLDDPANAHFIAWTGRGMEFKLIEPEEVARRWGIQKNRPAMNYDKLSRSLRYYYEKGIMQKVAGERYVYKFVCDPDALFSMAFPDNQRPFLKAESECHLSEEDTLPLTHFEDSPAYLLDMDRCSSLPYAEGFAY
In short: as §1

[12] = biological target: HSF1 (Homo sapiens, UniProt Q00613 1-529); settings: protein: recombinant; tags: N-terminal GST; chain copies: 3; dsDNA, one strand shown
Sequence of HSF1 (Q00613 whole entry): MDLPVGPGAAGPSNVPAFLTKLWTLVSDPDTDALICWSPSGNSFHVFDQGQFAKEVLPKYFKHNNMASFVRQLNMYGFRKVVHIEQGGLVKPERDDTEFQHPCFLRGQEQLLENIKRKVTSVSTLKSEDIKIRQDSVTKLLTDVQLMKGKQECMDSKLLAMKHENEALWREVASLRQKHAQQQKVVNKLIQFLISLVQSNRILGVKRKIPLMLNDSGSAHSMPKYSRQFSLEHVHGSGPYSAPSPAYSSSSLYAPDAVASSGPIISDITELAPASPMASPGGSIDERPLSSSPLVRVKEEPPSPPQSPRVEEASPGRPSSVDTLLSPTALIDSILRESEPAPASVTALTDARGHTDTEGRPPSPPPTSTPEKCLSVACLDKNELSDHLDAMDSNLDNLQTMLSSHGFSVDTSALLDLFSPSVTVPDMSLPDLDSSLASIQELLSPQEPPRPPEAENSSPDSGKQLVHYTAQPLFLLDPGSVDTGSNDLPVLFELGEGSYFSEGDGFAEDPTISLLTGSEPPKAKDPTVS
In short: as §1

[13] = biological target: T8, SPIC (Homo sapiens, UniProt Q8N5J4 1-248); settings: protein: recombinant; tags: N-terminal GST; dsDNA, one strand shown
T8 sequence: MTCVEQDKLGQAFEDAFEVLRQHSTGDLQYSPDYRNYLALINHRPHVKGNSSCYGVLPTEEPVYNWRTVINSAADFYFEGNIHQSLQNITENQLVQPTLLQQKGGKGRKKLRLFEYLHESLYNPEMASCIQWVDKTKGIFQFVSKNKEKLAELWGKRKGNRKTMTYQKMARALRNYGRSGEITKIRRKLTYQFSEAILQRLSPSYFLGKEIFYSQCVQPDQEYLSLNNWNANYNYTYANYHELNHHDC
In short: as §1

[14] = biological target: ELF4 (Homo sapiens, UniProt Q99607 1-663); settings: protein: recombinant; tags: N-terminal GST; dsDNA, one strand shown
Sequence of ELF4 (Q99607 whole entry): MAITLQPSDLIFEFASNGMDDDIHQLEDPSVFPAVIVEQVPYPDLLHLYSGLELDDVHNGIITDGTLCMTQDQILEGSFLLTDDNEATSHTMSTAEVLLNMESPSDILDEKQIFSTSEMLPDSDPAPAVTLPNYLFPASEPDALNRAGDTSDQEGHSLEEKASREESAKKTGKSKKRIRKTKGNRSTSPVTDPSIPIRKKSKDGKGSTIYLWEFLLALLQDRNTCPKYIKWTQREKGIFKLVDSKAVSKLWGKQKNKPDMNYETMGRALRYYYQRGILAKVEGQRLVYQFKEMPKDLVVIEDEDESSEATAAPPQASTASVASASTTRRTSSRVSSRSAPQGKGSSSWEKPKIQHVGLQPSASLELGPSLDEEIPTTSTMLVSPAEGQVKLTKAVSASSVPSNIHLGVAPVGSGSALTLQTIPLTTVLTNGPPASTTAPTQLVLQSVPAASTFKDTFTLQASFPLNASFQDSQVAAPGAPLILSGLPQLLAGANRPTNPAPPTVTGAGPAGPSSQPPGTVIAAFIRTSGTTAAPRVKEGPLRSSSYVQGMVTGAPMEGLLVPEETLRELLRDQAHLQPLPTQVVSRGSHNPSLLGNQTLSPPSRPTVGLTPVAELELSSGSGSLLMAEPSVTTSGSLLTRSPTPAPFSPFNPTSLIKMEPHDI
In short: as §1

[15] = biological target: T9, ELK4 (Homo sapiens, UniProt P28324-2 1-405); settings: protein: recombinant; tags: N-terminal GST; dsDNA, one strand shown
T9 sequence: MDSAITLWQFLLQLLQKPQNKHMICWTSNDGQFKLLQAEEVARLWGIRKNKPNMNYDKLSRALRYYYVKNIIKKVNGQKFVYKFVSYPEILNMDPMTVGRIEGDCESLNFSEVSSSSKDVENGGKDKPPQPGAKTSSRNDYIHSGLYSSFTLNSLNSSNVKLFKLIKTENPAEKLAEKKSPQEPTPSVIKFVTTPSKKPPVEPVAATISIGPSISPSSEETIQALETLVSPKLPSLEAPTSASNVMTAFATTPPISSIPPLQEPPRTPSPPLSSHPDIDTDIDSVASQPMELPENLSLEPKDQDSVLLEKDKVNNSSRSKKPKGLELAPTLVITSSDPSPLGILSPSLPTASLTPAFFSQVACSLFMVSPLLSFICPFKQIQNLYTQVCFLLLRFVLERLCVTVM
In short: as §1

[16] = biological target: T10, ETV2 (Homo sapiens, UniProt O00321 1-342); settings: protein: recombinant; tags: N-terminal GST; dsDNA, one strand shown
T10 sequence: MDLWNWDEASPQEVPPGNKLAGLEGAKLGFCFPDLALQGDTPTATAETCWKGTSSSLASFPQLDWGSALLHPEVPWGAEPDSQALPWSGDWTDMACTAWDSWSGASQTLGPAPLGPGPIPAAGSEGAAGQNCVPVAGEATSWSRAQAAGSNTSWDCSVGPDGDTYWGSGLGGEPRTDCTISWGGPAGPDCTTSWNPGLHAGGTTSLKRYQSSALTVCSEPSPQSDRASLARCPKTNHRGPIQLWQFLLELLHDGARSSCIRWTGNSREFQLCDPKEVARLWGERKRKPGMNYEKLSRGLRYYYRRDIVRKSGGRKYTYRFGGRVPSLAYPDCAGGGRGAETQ
In short: as §1

[17] = biological target: T11, ELF3 (Homo sapiens, UniProt P78545 1-371); settings: protein: recombinant; tags: N-terminal GST; dsDNA, one strand shown
T11 sequence: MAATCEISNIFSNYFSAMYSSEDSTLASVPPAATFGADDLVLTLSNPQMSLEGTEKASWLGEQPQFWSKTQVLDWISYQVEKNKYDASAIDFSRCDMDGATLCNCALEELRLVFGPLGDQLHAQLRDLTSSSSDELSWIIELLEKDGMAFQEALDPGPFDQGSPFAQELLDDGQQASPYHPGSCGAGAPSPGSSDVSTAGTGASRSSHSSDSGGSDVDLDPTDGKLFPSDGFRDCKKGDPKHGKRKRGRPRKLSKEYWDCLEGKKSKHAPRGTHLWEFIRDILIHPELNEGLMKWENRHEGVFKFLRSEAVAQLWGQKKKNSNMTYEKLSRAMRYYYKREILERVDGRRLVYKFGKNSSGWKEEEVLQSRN
In short: as §1

[18] = biological target: CRX (Homo sapiens, UniProt O43186 1-299); settings: protein: recombinant; tags: N-terminal GST; dsDNA, one strand shown
Sequence of CRX (O43186 whole entry): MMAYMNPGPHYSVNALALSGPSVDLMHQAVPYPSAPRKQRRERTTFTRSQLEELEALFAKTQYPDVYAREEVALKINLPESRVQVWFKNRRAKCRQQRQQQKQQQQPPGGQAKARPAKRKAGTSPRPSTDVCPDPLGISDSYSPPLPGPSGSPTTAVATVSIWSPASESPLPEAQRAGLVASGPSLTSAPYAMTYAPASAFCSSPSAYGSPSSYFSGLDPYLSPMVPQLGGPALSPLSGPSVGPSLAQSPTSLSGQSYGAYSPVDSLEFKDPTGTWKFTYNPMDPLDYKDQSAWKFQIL
In short: as §1

[19] = biological target: ETV1 (Homo sapiens, UniProt P50549 1-477); settings: protein: recombinant; tags: N-terminal GST; dsDNA, one strand shown
Sequence of ETV1 (P50549 whole entry): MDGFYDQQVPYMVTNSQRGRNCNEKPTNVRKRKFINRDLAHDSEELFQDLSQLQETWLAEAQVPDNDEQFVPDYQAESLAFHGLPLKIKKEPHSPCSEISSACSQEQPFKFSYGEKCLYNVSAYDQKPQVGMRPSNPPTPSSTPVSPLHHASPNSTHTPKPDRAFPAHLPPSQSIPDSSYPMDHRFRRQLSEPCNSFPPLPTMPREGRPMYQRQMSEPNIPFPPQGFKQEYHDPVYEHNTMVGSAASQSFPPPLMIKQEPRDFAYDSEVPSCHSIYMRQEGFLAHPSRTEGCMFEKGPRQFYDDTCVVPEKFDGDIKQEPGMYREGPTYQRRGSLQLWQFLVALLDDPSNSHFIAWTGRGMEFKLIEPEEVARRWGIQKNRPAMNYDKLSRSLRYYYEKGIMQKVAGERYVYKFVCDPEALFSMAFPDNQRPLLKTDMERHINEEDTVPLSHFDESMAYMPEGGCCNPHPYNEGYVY
In short: as §1

With TTATAT the binding signal [1] was 1.26 fold enrichment (6-mer frequency, TF over GST control), the binding signal [2] was 1.42 fold enrichment (6-mer frequency, TF over GST control) and the binding signal [3] was 1.39 fold enrichment (6-mer frequency, TF over GST control). The binding signal [4] was 1.4 fold enrichment (6-mer frequency, TF over GST control), the binding signal [5] was 1.34 fold enrichment (6-mer frequency, TF over GST control) and the binding signal [6] was 1.41 fold enrichment (6-mer frequency, TF over GST control). The binding signal [7] was 1.32 fold enrichment (6-mer frequency, TF over GST control), the binding signal [8] was 1.51 fold enrichment (6-mer frequency, TF over GST control) and the binding signal [9] was 1.18 fold enrichment (6-mer frequency, TF over GST control). The binding signal [10] was 1.33 fold enrichment (6-mer frequency, TF over GST control), the binding signal [11] was 1.26 fold enrichment (6-mer frequency, TF over GST control) and the binding signal [12] was 1.76 fold enrichment (6-mer frequency, TF over GST control). For the same sequence, the binding signal [13] was 1.44 fold enrichment (6-mer frequency, TF over GST control), the binding signal [14] was 1.34 fold enrichment (6-mer frequency, TF over GST control) and the binding signal [15] was 1.45 fold enrichment (6-mer frequency, TF over GST control). For the same sequence, the binding signal [16] was 1.46 fold enrichment (6-mer frequency, TF over GST control), the binding signal [17] was 1.44 fold enrichment (6-mer frequency, TF over GST control) and the binding signal [18] was 2.47 fold enrichment (6-mer frequency, TF over GST control). For the same sequence, the binding signal [19] was 1.34 fold enrichment (6-mer frequency, TF over GST control).
